Test results reported in PubChem BioAssay (NCATS).
Inconclusive results are not listed. Values without a mark were called inactive. The call rests on the fitted dose curve; in most records, active means well fitted inhibition curve with a large enough effect; inconclusive means small, poorly fitted or top-dose-only effect; inactive means flat fitted curve, though single readings scatter.

Assay: qHTS profiling for inhibitors of Plasmodium falciparum proliferation (AID 504749);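 further: 0% = DMSO vehicle and full inhibition = artemisinin control; nearly all actives have a fitted effect of over 60% in size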
Settings: P. falciparum in erythrocytes, SYBR Green DNA, 72 h; at 28.7 µM (top of the series); parasite line A
Summary of the method: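 Fluorescence of SYBR Green-bound parasite DNA, read at 485/535 nm, served as the growth measure. Infected erythrocytes were cultured with compound 72 h; artemisinin (0.29 uM) and DMSO wells defined the normalization range.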

Row | Structure (SMILES) | activity, negative = inhibition [%]
1 | O=P(O)(O)O | 1.79
2 | CC(=O)Nc1ccc(OC(C)=O)cc1 | 10.5
3 | CS(=O)(=O)OCC(O)C(O)COS(C)(=O)=O (configuration not stated) | -4.77
4 | CCOc1ccc(S(=O)(=O)O)c2cccnc12 | 8.12
5 | CN(Cc1ccccc1)Cc1ccccc1 | 9.08
6 | CN(C)c1ccc(C(=C2C=CC(=[N+](C)C)C=C2)c2c(O)c(S(=O)(=O)[O-])cc3cc(S(=O)(=O)O)ccc23)cc1 | -15.9
7 | c1ccc2c(c1)OCC(CN1CCCCC1)O2 (configuration not stated) | 4.84
8 | COc1ccc(C(=O)c2ccc(C)cc2)c(O)c1 | 16.1
9 | [O]=[Bi][O][Bi]=[O] | 0.672
10 | COc1ccc(/C=C/C(=O)O)cc1 | 8.39
11 | O=S(=O)(O)CCCS(=O)(=O)O | -6.14
12 | OCC(O)CO | 7.74
13 | O=C1[O][Bi][O]c2ccccc21 | 7.71
14 | Cc1cc(=O)c(C(=O)N[C@@H](C(=O)N[C@@H]2C(=O)N3C(C(=O)O)=C(CSc4nnnn4C)CS[C@H]23)c2ccc(O)cc2)c[nH]1 | 5.19
15 | CCOC(=O)C1=C(COCCN)NC(C)=C(C(=O)OC)C1c1ccccc1Cl (configuration not stated) | -0.523
16 | CN(CCO)CC(O)Cn1cnc2c1c(=O)n(C)c(=O)n2C (configuration not stated) (tested in a mixture with another compound) | 12.7
17 | O=C(O)/C=C/C(=O)Nc1ccc(S(=O)(=O)Nc2nccs2)cc1 | 17.5
